Assay outcomes from PubChem.
The sample as a whole holds a higher share of hits than the screen did.
CBX7 AlphaScr = CBX7 inhibition, primary AlphaScreen; AlphaScreen His6-CBX7 / biotin-H3K27me3 peptide binding; hits give low values; normalised signal (fraction of DMSO) (test concentration not listed); 1.1% of 66,000 active; in the data active = normalised signal below about 0.5
Target sequence (O95931 whole entry, looked up): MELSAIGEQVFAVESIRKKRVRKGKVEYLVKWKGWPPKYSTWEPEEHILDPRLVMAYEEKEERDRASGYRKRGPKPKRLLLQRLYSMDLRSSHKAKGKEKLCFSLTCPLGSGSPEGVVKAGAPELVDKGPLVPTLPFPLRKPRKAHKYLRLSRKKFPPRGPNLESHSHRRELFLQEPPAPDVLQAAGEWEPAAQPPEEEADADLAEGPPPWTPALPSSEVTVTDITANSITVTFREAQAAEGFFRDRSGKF
Large screens that a line does not name were inactive.

Cc1cccc2nc(-c3ccccn3)c(Nc3ccc(C(C)C)cc3)n12	CBX7 AlphaScr 0.11
c1ccc(Cn2c(CSc3ncn[nH]3)nc3ccccc32)cc1	none
Cc1cccn2c(Nc3ccc4c(c3)OCCO4)c(-c3cccc(Cl)c3)nc12	none
Cc1ccc(C)c2[nH]c(=O)c(CCNS(=O)(=O)c3ccc(Br)cc3)cc12	none
COc1ccccc1NC(=O)Cn1cnc2sc(C(=O)Nc3cccc(Cl)c3)c(C)c2c1=O	none
COCCCNC(=O)c1cn(CC(C)C)c(=O)c2cc(OC)c(OC)cc12	none
COc1ccc(Nc2nc(-c3cccs3)cs2)cc1	none
CC1CCN(Cc2cc(Cl)c(O)c3ncccc23)CC1	CBX7 AlphaScr 0.0029
Cc1ccc(Nc2c(-c3ccccc3)nc3cc(C)ccn23)cc1	none
CCOc1ccc(NC(=O)CN2N=C(c3ccc(C)cc3)CCC2=O)cc1	none
COc1ccc(OCCCn2c(-c3ccc(Cl)cc3)nc3ccccc3c2=O)cc1	none
Cc1ccc2cc(NC(=O)COc3ccc(-n4cnnn4)cc3)ccc2n1	none
COc1ccc(-c2nnc(NC(=O)c3ccc(S(=O)(=O)N(C)c4ccccc4)cc3)o2)cc1	none
CN(CC(=O)NC1(Cc2ccc(O)cc2)CCCCC1)Cc1ccccc1	none
CCOC(=O)c1cnc2cc(C(F)(F)F)ccc2c1Nc1ccc(C(F)(F)F)cc1	none
Cc1ccc2nc(-c3ccncc3)c(Nc3ccc4c(c3)OCO4)n2c1	none
CNCC(=O)Nc1c2c(nc3c1CCC3)CCCC2	CBX7 AlphaScr 0.485
COc1ccc(OCC(O)CN2CCCCC2)cc1 (stereo unspecified)	none
CN(c1ccccc1)S(=O)(=O)c1ccc(C(=O)Nc2nnc(-c3ccc(Cl)s3)o2)cc1	CBX7 AlphaScr 0.39
CC1CCC(NC(=O)Cn2nc(-c3ccccc3)c3cc(Cl)ccc32)CC1 (stereo unspecified)	none
CCN(Cc1ccccc1)S(=O)(=O)c1ccc(C(=O)Nc2nnc(-c3cccs3)o2)cc1	none
O=C(c1c[nH]c2ccc(S(=O)(=O)Nc3ccccc3F)cc2c1=O)N1CCc2ccccc21	none
COc1ccc(-c2c(C)nn3c(NCc4ccccn4)cc(C)nc23)cc1OC	CBX7 AlphaScr 0.39
CC1CCCCC1NC(=O)C1CCCN(c2nc3ccccc3[nH]2)C1 (stereo unspecified)	none
CC(Nc1oc(COc2ccccc2F)nc1C#N)c1ccccc1 (stereo unspecified)	none
COc1ccc(C)cc1NC(=O)c1ccc(CNc2c(N3CCOCC3)c(=O)c2=O)cc1	none
Clc1ccc(-c2nc(-c3ccccc3)no2)c(Cl)c1	none
COc1ccc(-c2nnc(NC(=O)c3ccc(S(=O)(=O)N4CCCC4)cc3)o2)cc1	none
COc1cc(C2C(=O)N(C3CCC(C)CC3)CC(=O)N2Cc2ccccc2Cl)ccc1OC(C)C (stereo unspecified)	none
Cc1ccc(NC(=O)C2CCCN(C(=O)c3cnn(-c4ccccc4)c3-n3cccc3)C2)cc1C (stereo unspecified)	none
CCc1ccccc1NC(=O)c1cccc2c1C(=O)N(c1ccc(OC)cc1)C2	CBX7 AlphaScr 0.14
O=C(NCc1ccc(F)cc1)c1cc2nc(-c3ccccc3)cc(C(F)(F)F)n2n1	none
O=C(Nc1nccs1)c1ccc(S(=O)(=O)N2CCOCC2)cc1	none
CCC(C)(NCCc1c(C)[nH]c2ccccc12)c1nnnn1-c1c(C)cccc1C (stereo unspecified)	none
O=C(Nc1nnc(C2CC2)o1)c1ccc(S(=O)(=O)N2CCCC2)cc1	CBX7 AlphaScr 0.45
Cc1ccc(-n2ncc3c(NCc4cccnc4)ncnc32)c(C)c1	none
Cc1ccc(Nc2c(-c3ccsc3)nc3cccc(C)n23)cc1	none
Brc1ccc(-c2nc(-c3ccccc3)c(-c3ccc(Oc4ccccc4)cc3)[nH]2)cc1	none
O=C(Nc1ccc(Br)cn1)c1cc2ccccc2oc1=O	none
O=C(CCCn1ncc2ccccc21)NCc1ccc(Cl)cc1	none
O=C(Nc1c(-c2ccccc2)nc2ccccn12)c1cccc(F)c1	none
Cc1nc(N)sc1-c1csc(Nc2cccc(Cl)c2)n1	none
O=C(NCCCN1CCCCCC1)c1cc(=O)[nH]c2ccc(S(=O)(=O)N3CCCC3)cc12	none
Cc1cccc(-c2noc(-c3cc(-c4ccccc4)nc4ccccc34)n2)c1	none
O=c1c2ccccc2nc(CSc2nccn2Cc2ccccc2)n1-c1ccccc1Cl	none
Nc1ncc(-c2nc3ccccc3[nH]2)s1	none
CCOC(=O)c1cccc(NC(=O)c2cc3sccc3n2Cc2ccc(F)cc2)c1	none
CCOC(=O)c1cnc2ccc(OCC)cc2c1Nc1ccc(C)c(C)c1	none
O=S(=O)(c1ccc(Cl)cc1)c1nc(-c2ccccc2F)oc1N1CCCCC1	none
CC1CCCCC1NC(=O)C(C)C1Sc2ccccc2NC1=O (stereo unspecified)	none
O=C(Nc1nnc(C2CC2)o1)c1ccc(S(=O)(=O)N2CCCCCC2)cc1	CBX7 AlphaScr 0.0011
Cc1cc(Cl)ccc1NC(=O)CC1Sc2ccccc2NC1=O (stereo unspecified)	none
CN1C2CCC1CC(N(CCc1ccccc1)C(=O)c1ccccc1)C2 (stereo unspecified)	none
COc1cccc(-c2nc(-c3ccccc3)c(-c3cccs3)[nH]2)c1OC	CBX7 AlphaScr 0.428
COCCN(CCOC)S(=O)(=O)c1ccc(C(=O)Nc2nnc(COC)o2)cc1	none
CC(=O)Nc1ccc(Nc2nc(-c3cc4ccccc4o3)cs2)cc1	none
CC(=O)c1ccc(N2C(=O)C3C4CC(=O)C(c5ccccc54)C3C2=O)cc1 (stereo unspecified)	none
COc1ccccc1N1CCN(c2nnc(Cc3cccnc3)c3ccccc23)CC1	none
COc1ccccc1Nc1nc(-c2sc(NC(C)=O)nc2C)cs1	none
CC1CC(C)CN(S(=O)(=O)c2ccc(C(=O)Nc3nnc(C4CC4)o3)cc2)C1 (stereo unspecified)	CBX7 AlphaScr 0.065
CC(=O)Nc1nc(C)c(-c2csc(Nc3cccc(C)c3)n2)s1	none
O=C(Nc1nnc(-c2ccccc2Cl)o1)c1ccc(S(=O)(=O)N2CCCC2)cc1	none
CC(=O)Nc1ccc(NS(=O)(=O)c2cccc3cccnc23)cc1	none
Cc1cccc(NC(=O)c2c(-c3ccccc3Cl)noc2C)c1C	none
CCOC(=O)c1cnc2ccc(OCC)cc2c1N1CCN(c2ccccn2)CC1	none
Cc1ccc(C(NC(=O)CCc2ccccc2)c2ccc3cccnc3c2O)cc1 (stereo unspecified)	CBX7 AlphaScr 0.071
CCOC(=O)c1cnc2c(OC)cccc2c1NCc1ccccc1OC	none
Cc1cc(OCC(O)CN2CCC(C)CC2)ccc1Cl (stereo unspecified)	none
Cc1c(C(=O)NCCc2ccc(Cl)cc2)oc2ccc(S(=O)(=O)N3CCOCC3)cc12	none
Cc1c(C(=O)Nc2ccccc2F)sc2nc(-c3ccc(F)cc3)cn12	none
Cc1c(C)n(CC(O)CNCCO)c2ccccc12 (stereo unspecified)	none
CCOC(=O)c1cnc2ccc(OCC)cc2c1Nc1ccc(F)c(Cl)c1	CBX7 AlphaScr 0.397
Cc1cccnc1NC(c1ccccc1)c1ccc2cccnc2c1O (stereo unspecified)	CBX7 AlphaScr 0.032
Cc1ccc(Nc2c(-c3ccccn3)nc3ccc(Cl)cn23)cc1	none
